RGS7-Gao: RGS7-Galphao binding modulators, primary screen, biochemical, multiplexed bead flow cytometry. Guanine nucleotide-binding protein G(o) subunit alpha (Homo sapiens), P09471. actives lie on both sides. binding response (% of control), % at 10 µM. actives 0.35% (n = 220,000). AID 1439, 2008; in the data active = binding response below about 49% or above about 150%; inconclusive = no clear call, values can overlap the other calls; inactive = in between;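 note: fluorescent Galphao held in activated GDP-AlF4 state binding bead-coupled RGS7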
Target sequence (P09471 whole entry, looked up): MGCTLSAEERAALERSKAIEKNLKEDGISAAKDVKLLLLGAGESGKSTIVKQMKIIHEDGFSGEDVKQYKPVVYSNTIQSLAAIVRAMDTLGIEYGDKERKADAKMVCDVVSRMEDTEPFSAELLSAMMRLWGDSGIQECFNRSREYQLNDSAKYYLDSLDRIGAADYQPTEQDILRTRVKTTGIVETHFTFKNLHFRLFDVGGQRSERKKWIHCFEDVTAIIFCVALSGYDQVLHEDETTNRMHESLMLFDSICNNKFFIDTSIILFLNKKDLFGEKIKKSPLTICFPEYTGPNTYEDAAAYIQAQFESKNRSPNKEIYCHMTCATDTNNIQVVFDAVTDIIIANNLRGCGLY
GSH bead fluor: compound fluorescence on glutathione beads, profiling panel, artefact control, biophysical, 488/530 nm, flow cytometry. GSH beads flow cytometry, compound fluorescence 488/530 nm; stronger effect = higher value. fluorescence (KMESF) at 10 µM. actives 0.25% (n = 190,000). AID 1776, 2009; in the data active = fluorescence above about 89;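 note: glutathione beads carrying GST-tagged Bcl family fusion proteins plus one bare bead set; values are compound well signal with DMSO vehicle wells as background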
RGS8-Gao reg: RGS8-Galphao binding modulators, primary screen, biochemical, multiplexed bead flow cytometry; actives 0.34% (n = 220,000); response (percent of control binding), % at 10 µM; actives lie on both sides; AID 1423, 2008; Guanine nucleotide-binding protein G(o) subunit alpha (Homo sapiens), P09471; in the data active = response below about 60% or above about 140%; inactive = in between;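 note: Galphao activated as the GDP aluminium fluoride complex binding bead-coupled RGS8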
RGS4-Gao reg: modulators of RGS4 binding to Galphao, primary screen, biochemical, multiplexed bead flow cytometry; Guanine nucleotide-binding protein G(o) subunit alpha (Homo sapiens), P09471; actives lie on both sides; binding response (% of control), % at 10 µM; actives 0.33% (n = 220,000); AID 1415, 2008; in the data active = binding response below about 49% or above about 150%; inactive = in between;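 note: fluorescent Galphao activated with aluminum fluoride binding bead-coupled RGS4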
RGS16-Gao HTS: modulators of RGS16 binding to Galphao, primary screen, biochemical, human proteins, multiplexed bead flow cytometry. Regulator of G-protein signaling 16 (Homo sapiens) + Guanine nucleotide-binding protein …. bead-based flow cytometry RGS16-Galphao binding, fluorescence; actives lie on both sides. binding response (% of control), % at 10 µM. actives 0.38% (n = 220,000). AID 1441, 2008;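 note: Galphao activated by GDP with aluminum fluoride before binding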
Target sequence (O15492 whole entry, looked up): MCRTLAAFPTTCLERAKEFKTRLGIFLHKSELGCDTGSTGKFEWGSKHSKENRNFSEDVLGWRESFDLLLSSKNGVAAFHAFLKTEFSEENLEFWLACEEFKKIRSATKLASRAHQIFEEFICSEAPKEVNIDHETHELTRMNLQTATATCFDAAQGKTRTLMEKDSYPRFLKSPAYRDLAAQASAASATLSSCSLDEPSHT
Target sequence (P09471 whole entry, looked up): as the sequence (P09471 whole entry, looked up) above
Avidin bead fluor: green autofluorescence of compounds with avidin beads – biophysical, 488/530 nm, flow cytometry, artefact control, profiling panel | compound fluorescence 488/530 nm; stronger effect = higher value | fluorescence (KMESF) at 10 µM | actives 0.38% (n = 220,000); in the data active = fluorescence above about 47
RGS-Gao: modulators of RGS–Galpha-o binding, primary screen, biochemical, multiplexed beads, flow cytometry, RGS4/7/8/16/19. shares compounds with RGS16-Gao HTS. multiplexed bead flow cytometry. RGS4–Galpha-o binding response, % at 10 µM. actives 99% (n = 1,600). AID 1504, 2009;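 note: fluorescently labeled Galpha-o bound to GDP with aluminium fluoride binding biotinylated RGS beads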
Avidin counter: disruption of biotin probe capture by avidin, counter-screen for RGS protein interaction modulators, biochemical, flow cytometry, bead-based. AID 1783, 2009. shares compounds with RGS16-Gao HTS. inhibition, % at 10 µM. streptavidin beads, fluorescein-biotin binding. 1,700 tested, under 10 active;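 active = inhibition above 50%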;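 note: median green fluorescence of gated singlet beads compared with DMSO control wells; 0% = DMSO wells and 100% = complete loss of bead fluorescence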
RGS8-Gao confirm: RGS8-Galphao binding modulators, confirmation, biochemical, multiplexed bead flow cytometry, single concentration; shares compounds with RGS16-Gao HTS; bead-based flow cytometry RGS8-Galphao binding, fluorescence; actives lie on both sides; binding response (% of control), % at 10 µM; actives 3% (n = 1,700); AID 1836, 2009; in the data active = binding response below about 72% or above about 130%; inactive = in between;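 note: Galphao activated as GDP AlF4 complex before binding bead RGS8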
RGS7-Gao single: RGS7-Galphao binding modulators, confirmation, biochemical, multiplexed bead flow cytometry, single concentration. shares compounds with RGS16-Gao HTS. bead-based flow cytometry RGS7-Galphao binding; actives lie on both sides. response (percent of control binding), % at 10 µM. actives 7.8% (n = 1,700). AID 1837, 2009; in the data active = response below about 75% or above about 130%; inactive = in between;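 note: fluorescent Galphao activated with GDP and aluminum fluoride binding bead-coupled RGS7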
RGS16-Gao conf: modulators of RGS16-Galphao protein binding, confirmation, biochemical, single concentration, multiplexed bead flow cytometry. shares compounds with RGS16-Gao HTS. bead-based flow cytometry; actives lie on both sides. response (% of control binding), % at 10 µM. actives 4% (n = 1,700); in the data active = response below about 74% or above about 130%; inactive = in between;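 note: Galphao activated as the GDP aluminium fluoride complex binding bead-coupled RGS16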
RGS4-Gao single: modulators of RGS4-Galphao protein binding, confirmation, biochemical, single concentration, multiplexed bead flow cytometry; shares compounds with RGS16-Gao HTS; actives lie on both sides; binding response (% of control), % at 10 µM; actives 4% (n = 1,700); AID 1840, 2009; in the data active = binding response below about 74% or above about 130%; inactive = in between
RGS19-Gao conf: regulators of RGS19-Galphao binding, confirmation, biochemical, single point, multiplexed bead flow cytometry | shares compounds with RGS16-Gao HTS | bead-based flow cytometry RGS19-Galphao binding; actives lie on both sides | response (percent of control binding), % at 10 µM | actives 5% (n = 1,700) | AID 1841, 2009; in the data active = response below about 50% or above about 160%; inactive = in between;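 note: 100% = no compound control and 0% = blank background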
Starred values were filed as active, the others as inactive; i = inactive; ? = inconclusive; · = not tested or not shown; + = active, no number; [ ] = dose if it differs, or a comment. A selection: hits, their analogues and other compounds. The true share with any hit is near 1.2%. Unless noted, the rule behind the calls is not given here.

SMILES	RGS7-Gao	GSH bead fluor	RGS8-Gao reg	RGS4-Gao reg	RGS16-Gao HTS	Avidin bead fluor	RGS-Gao	Avidin counter	RGS8-Gao confirm	RGS7-Gao single	RGS16-Gao conf	RGS4-Gao single	RGS19-Gao conf
O=C1c2ccccc2C(=O)N1CCCCN(C(=O)c1cc([N+](=O)[O-])cc([N+](=O)[O-])c1)c1ccc(Cl)cc1	89	5	71	91	16*	10	91*	i	102	102	110	104	120
CCC(=O)Nc1cc(ON=C(C)C)cc([N+](=O)[O-])c1	-15*	14	34*	-40*	39	-2	·	-2	99	99	101	98	102
COc1ccc2c(=O)c3c(=O)n(Cc4ccco4)c(-c4ccc(C)cc4)nc3oc2c1	89	26	88	86	89	11	·	·	·	·	·	·	·
O=[N+]([O-])c1ccc(OS(=O)(=O)Cc2ccccc2)cc1	107	57	123	104	152	24	·	·	·	·	·	·	·
O=C(CNC(=O)/C(=C\c1ccc(F)cc1)NC(=O)c1ccccc1)OCc1ccccc1	172*[activator]	15	103	125	107	199*	125*	·	·	·	·	·	·
COc1cccc(NC(=O)Nc2ccc(C(C)(C)C)cc2)c1	93	21	91	99	42	6	·	·	·	·	·	·	·
Cc1ccc(-n2c(C)n[nH]c2=S)cc1C	103	9	103	102	107	11	·	·	·	·	·	·	·
CC(C)(C)OC(=O)N1CCC(c2cc(=O)n3[nH]cc(C(=O)Nc4ccc(F)c(Cl)c4)c3n2)CC1	?	·	99	101	99	7	·	·	·	·	·	·	·
COc1ccc(NC(=O)c2ccc(COCC(F)(F)C(F)F)cc2)cc1	93	13	68	78	25*	2	78*	0	104	103	104	102	118
Cc1cc(-c2n[nH]c(=S)n2/N=C/c2cc([N+](=O)[O-])ccc2Cl)n[nH]1	79	7	66	83	-2.0*	7	83*	0	97	123	96	103	92
CCc1nnc(NC(=O)c2cc(S(=O)(=O)N3CCOCC3)ccc2N2CCCCC2)s1	+[activator]	73	393*[activator]	+[activator]	+[activator]	897*	·	3	104	77	89	88	58
COc1cc(NS(=O)(=O)c2ccc(NC(=S)NC(=O)c3ccco3)cc2)ncn1	101	24	104	102	109	12	·	·	·	·	·	·	·
Cn1ncc([N+](=O)[O-])c1C(=O)Nc1ccc(-c2nc3ccccc3[nH]2)cc1	·	13	·	·	·	·	·	0	104	108	101	104	101
O=S(=O)(NC1c2cccc3cccc(c23)C1Sc1ncccn1)c1ccccc1 (stereo not given)	98	15	100	97	101	13	·	·	·	·	·	·	·
O=C1C(Cl)=C(N2CCCCC2)C(=O)C(Cl)=C1c1cnc(N2CCCCC2)s1	43*	3	50*	69	32	1	69*	1	37*	16*	27*	59*	-8.5*
CCOC(=O)CSc1nc2cc(C(F)(F)F)cnc2n1C	?	·	102	104	104	7	·	·	·	·	·	·	·
Cc1ccc(S(=O)(=O)N2CCC(C(=O)N[C@H](C(=O)NC3CCS(=O)(=O)C3)C(C)C)CC2)cc1 (stereo not given in full)	108	34	108	107	100	6	·	·	·	·	·	·	·
O=S1(=O)CCC(N=Cc2cc(Br)ccc2O)C1 (stereo not given)	151*[activator]	35	103	112	147	49*	112*	1	104	95	111	98	137
O=C(Cc1n[nH]c(=O)[nH]c1=O)N/N=C/c1ccccc1	102	9	104	103	103	21	·	·	·	·	·	·	·
Cc1cc(C)c(S(=O)(=O)N2CCCCC2)c(C)c1N(C)S(=O)(=O)c1ccccc1	102	8	102	104	101	10	·	·	·	·	·	·	·
COc1ccccc1-c1cc(C(=O)Nc2ccc(F)cc2F)no1	100	23	98	98	100	10	·	·	·	·	·	·	·
COc1cc(O)c(CC=C(C)C)c(O)c1C(=O)CCc1ccc(O)cc1	?	·	102	118	114	16	·	·	·	·	·	·	·
O=C(NCCNC(=O)C1CC2CCC1C2)C1CC2CCC1C2 (stereo not given)	186*[activator]	36	100	123	111	229*	123*	-1	100	96	98	96	100
CC(=O)COC(=O)CNC(=O)c1ccc(Br)cc1	137	33	167*[activator]	138	·	2	138*	·	·	·	·	·	·
CS(=O)(=O)N1CCN(C(=O)c2cccnc2)CC1	97	67	96	88	83	7	·	·	·	·	·	·	·
CC(C)(C)NC(=O)CSc1nc(N)c(-c2ccccc2)c(=O)[nH]1	99	14	105	103	109	15	·	·	·	·	·	·	·

Screening data (PubChem BioAssay)
